From PubChem
Most compounds without a hit are left out; they make up all but 7.4% or so of the library.
NPC1 prom act – activates the NPC1 promoter | Huh7 NPC1 promoter luciferase reporter, 24 h | Potency, µM (top dose mostly 9.22 µM), hits mostly activators | 320,000 tested, 2.4% active | AID 485313; note: nearly all actives have a fitted effect of over 60% in size
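Luminescence from an NPC1 promoter-driven luciferase reporter in stably transfected Huh7 cells was measured after 24 h compound treatment at 37 °C, followed by 10 min ambient incubation with luciferase detection reagent.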
SMN2 splice up – enhancers of SMN2 splice variant expression; HEK293 SMN2-luciferase splicing reporter, luminescence, 30-36 h; Potency, µM (series often up to 46.1 µM), hits mostly activators; 210,000 tested, 2.8% active; AID 1458; note: nearly all actives have a fitted effect of over 55% in size
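HEK293 cells carry an SMN2 minigene-luciferase reporter in which exon 7 inclusion puts luciferase in frame. Cells were seeded at 2000 cells/well, attached for 10-12 hours, then exposed to compounds for 30-36 hours at 37C before ONE-Glo luminescence.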
FLuc modulator – inhibits or activates purified firefly luciferase, miR-21 counter-screen. AID 588342. Potency, µM (highest dose often 57.5 µM), hits mostly inhibitors. 360,000 tested, 6.9% active. purified FLuc, Km substrates, luminescence inhibition. P08659; note: nearly all actives have a fitted effect of over 55% in size
Target sequence (P08659 whole entry, looked up): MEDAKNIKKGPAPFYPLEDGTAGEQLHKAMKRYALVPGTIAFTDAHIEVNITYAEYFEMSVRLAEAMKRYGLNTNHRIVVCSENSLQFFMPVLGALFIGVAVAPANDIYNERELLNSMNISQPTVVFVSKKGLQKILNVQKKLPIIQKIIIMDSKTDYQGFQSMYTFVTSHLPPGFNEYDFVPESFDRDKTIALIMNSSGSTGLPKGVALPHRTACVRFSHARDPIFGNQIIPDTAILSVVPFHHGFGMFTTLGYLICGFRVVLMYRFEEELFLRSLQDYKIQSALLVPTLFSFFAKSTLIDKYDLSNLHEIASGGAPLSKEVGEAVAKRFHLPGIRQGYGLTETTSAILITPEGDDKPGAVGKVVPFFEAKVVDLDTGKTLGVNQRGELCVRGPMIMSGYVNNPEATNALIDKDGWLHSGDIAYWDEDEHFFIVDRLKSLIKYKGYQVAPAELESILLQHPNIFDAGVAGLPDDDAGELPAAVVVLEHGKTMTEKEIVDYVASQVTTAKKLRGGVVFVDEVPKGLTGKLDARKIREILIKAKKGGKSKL
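Biochemical qHTS of compounds, final roughly 60 µM downward over six points, against 10 nM purified firefly luciferase using Km concentrations of substrates (10 uM D-luciferin, 10 uM ATP) in Tris acetate pH 7.5 buffer; luminescence output.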
Luc counter – blocks Kinase-Glo luciferase, a counter-screen artifact | Q27757 | Kinase-Glo luciferase, ATP luminescence, 8 min | Potency, µM (doses to about 38.3 µM), usual class: inhibitors | 200,000 tested, 0.28% active; note: nearly all actives have a fitted effect of over 60% in size
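Compound is pinned into ATP-containing buffer (10 uM ATP, imidazole pH 7.2, 7 mM MgCl2). Kinase-Glo luciferase reagent is then added. Light output is recorded following an 8-min room-temperature incubation.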
ELG1 genotoxic – genotoxicity induction in ELG1-luciferase HEK293T cells. 330,000 tested, 1.3% active. HEK293T ELG1-luciferase reporter, luminescence, 16 h. Potency, µM (series often up to 46 µM), most hits filed as activators; note: nearly all actives have a fitted effect of over 60% in size
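Step 1: seed 2,000 HEK293T ELG1-luciferase cells per well. Step 2: add compound or DMSO, incubate 16 hr at 37 °C. Step 3: ONE-Glo, 30 min at room temperature, read luminescence.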
Rab9 prom act – Rab9 promoter activation | Huh7 Rab9 promoter-luciferase reporter, luminescence, 24 h | Potency, µM (doses to about 9.22 µM), actives largely listed as activators | 320,000 tested, 2.8% active | AID 485297; note: nearly all actives have a fitted effect of over 60% in size
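Huh7 reporter line, Rab9 promoter upstream of luciferase. Compound exposure 24 h at 37 °C in reduced-serum medium with 10% FBS. Read-out: luminescence.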
A number is an active result; n = inactive; u = inconclusive; x = no result given; [ ] = another dose, or the depositor's remark. Calls come from the whole dose curve; as a rule, active = well fitted curve in the direction sought with a large enough effect; inconclusive = small, poorly fitted or top-dose-only effect, or another doubt; inactive = no such curve, though single readings can be large; an effect the other way counts as inactive or inconclusive.

SMILES	NPC1 prom act	SMN2 splice up	FLuc modulator	Luc counter	ELG1 genotoxic	Rab9 prom act
O=C(CSc1ncccn1)Nc1ccc2c(c1)OCO2	x	x	x	x	n	x
O=C(/C=C/c1cccs1)NC(=S)Nc1ccccc1	n	n	26.9µM	n	n	u
COc1ccc2sc(NCc3ccccc3)nc2c1	2.2µM	x	6µM	x	u	3.5µM
O=S(=O)(c1ccccc1)N1CCC2(CCN(c3cccc(-c4ccccc4)c3)CC2)CC1	x	n	x	n	x	x
CN(C)c1ccc(-c2nc3ccccn3c2Nc2ccc3c(c2)OCCO3)cc1	x	u	2.39µM	x	x	x
CCc1nnc(NC(=O)CSc2nc(-c3ccc(F)cc3)cc(-c3ccccc3)c2C#N)s1	n	x	u	x	n	n
COC(=O)c1ccc(NC(=O)CN(c2ccc(OC)cc2)S(C)(=O)=O)cc1	u	u	15.1µM	n	u	2.51µM
COc1cc(C(=O)Nc2ccc(S(=O)(=O)N(C)c3ccccc3)cc2)cc(OC)c1OC	n	u	n	n	n	n
CCN1CCN(C(=O)CCc2nnc(CCc3c[nH]c4ccccc34)o2)[C@@H](C)C1=O	n	x	n	x	n	n
COc1cccc2cc(C(=O)C3=C(O)C(=O)N(CCN4CCOCC4)C3c3cccc(Cl)c3)oc12 (centres undefined)	n	x	n	x	n	n
O=C(Nc1nc2ccccc2s1)c1cc2c(s1)-c1ccccc1OC2	n	n	n	n	13µM	u
CN(C)c1ccc(N=Nc2ccc(S(N)(=O)=O)cc2)cc1	1µM	x	2.7µM	x	21µM	2.8µM
Cc1cc(C)c2nc3sc(C(=O)N4CCOCC4)c(N)c3cc2c1	2.2µM	x	0.21µM	x	1.5µM	u
O=C(O)CCc1ccc(-c2ccccc2)n1-c1cccc(Br)c1	x	n	u	x	x	x
NS(=O)(=O)C#Cc1ccccc1	n	x	x	x	x	n
O=C(O)c1cc(-c2ccc3cc4c(cc3c2)OCO4)nc2ccccc12	x	3.5µM	x	n[7.66 µM]	x	x
c1ccc(SCc2nc3ccccc3s2)nc1	3.5µM	x	4.8µM	x	u	1.3µM
COc1cc(N=c2ssnc2Cl)cc(OC)c1	n	n	u	n	n	n
Cc1c(/C=N/Nc2nc3ccccc3[nH]2)c2ccccc2n1C	u	x	11µM	x	u	u
O=[N+]([O-])c1ccc2cn(-c3ccccc3)nc2c1	u	18µM	9.5µM	n	u	2µM
CNC(=O)c1cc2c(s1)CCCCCC2	n	n	13µM	n	n	n
CC(=O)c1cccc(N/C=C\C(=O)c2ccc(C)cc2)c1	0.79µM	6.3µM	0.3µM	n	2.6µM	0.79µM
Cn1c(=O)n(C)c2cc(NS(=O)(=O)c3ccc(C(C)(C)C)cc3)c(NCc3ccccc3)cc21	x	5.62µM	u	x	x	x
Cc1c(C)c2ccc(OCC(=O)NCCCn3ccnc3)c(C)c2oc1=O	n	x	n	x	n	n
COc1ccc(OCc2cc(C(=O)N[C@H]3CCCCNC3=O)no2)c(Cl)c1	u	x	11µM	x	u	u
SMILES	NPC1 prom act	SMN2 splice up	FLuc modulator	Luc counter	ELG1 genotoxic	Rab9 prom act
Cc1ccc(C)c(S(=O)(=O)N2CCN(C(=O)c3ccnn3C)CC2)c1	n	x	n	x	n	n
O=C(O)c1ccccc1SCC(=O)N1CCc2ccccc21	u	n	21µM	n	n	u
CC1=CN2C(=N)/C(=C/c3ccc(C)o3)C(=O)N=C2S1	1.6µM	2.8µM	1.2µM	n	u	0.79µM
C/C(=N/NC(=O)CCc1ccccc1)c1ccc2c(c1)OCO2	n	x	n	x	n	n
CC1CCc2c(sc3nnn(CC(=O)Nc4ccccc4Cl)c(=O)c23)C1 (centres undefined)	x	n	n	x	x	x
CC1=NN(C(N)=S)C(=O)C1N=Nc1ccc(Cl)cc1 (centres undefined)	4µM	x	3.4µM	x	7.3µM	4µM
COc1ccc(NC(=O)Cn2nnnc2-c2ccccc2F)c(C)c1	x	n	n	x	x	x
Cc1cc(C)n(-c2nc3cc(Cl)c(Cl)cc3nc2Nc2ccc(F)cc2C)n1	x	n	n	x	x	x
Cn1cc(-c2nc3ccccc3[nH]2)c2ccccc21	u	22µM	4.3µM	n	n	u
Cc1ccc(S(C)(=O)=O)cc1C(=O)OCC(=O)N1CCCC1=O	n	x	n	x	n	n
CCc1ccc(-c2[nH]nc3nc(-c4cc(OC)ccc4OC)cc(C(=O)O)c23)cc1	x	x	1.9µM	x	x	x
O=C(CN1C(=O)NC2(CCCC2)C1=O)OCc1ccccc1F	n	x	n	x	n	n
Cc1nnc(SCc2ccc(Cl)cc2Cl)[nH]c1=O	n	n	u	n	u	n
COc1ccc(-c2[nH]ncc2CN(C)Cc2nonc2C)c(OC)c1	n	x	n	x	n	n
COCCNC(=O)CCN1C(=O)c2cccnc2Oc2ccc(C)cc21	x	x	n	x	x	x
Cc1occc1C(=O)Nc1ccc(Br)cc1F	u	n	21µM	n	u	3.2µM
Oc1ccc(C[C@H]2CNCCN2CC2(c3ccccc3)CC2)cc1	n	x	n	x	n	n
O=c1[nH]ncc(N/N=C\c2ccc(O)cc2O)c1Cl	n	n	u	n	u	n
O=c1c2ccccc2nc(COc2ccccc2)n1/N=C/c1cc([N+](=O)[O-])ccc1O	n	n	19µM	n	n	n
O=C(N/N=C/c1cccc2ccccc12)c1cccnc1	n	x	15.1µM	x	n	n
O=C(Nc1ccccc1C(=O)NC1CCCCC1)c1ccccc1	n	x	n	x	u	n
CCCc1nn2cc(-c3ccc(C)c(C)c3)nc2s1	x	1.3µM	0.19µM	x	x	x
CC(C)(C)C1CCc2[nH]c3ccccc3c(=O)c2C1 (centres undefined)	n	n	6µM	u	u	n
COc1ccccc1/C=N/NC(=O)c1cccc2ccccc12	n	x	n	x	n	n
O=C(COC(=O)c1ccc(Br)c(S(=O)(=O)N2CCOCC2)c1)NC1CC1	x	x	x	x	n	x
COc1cccc(C(=O)N/N=C(\C)CC(=O)Nc2ccc(N(C)C)cc2)c1	n	x	u	x	n	n
Cc1nn2cc(-c3cccc(Cl)c3)cnc2c1Cl	n	13µM	n	n	n	u
FC(F)(F)c1cc(NC(=S)Nc2ccc3cc4ccccc4cc3c2)cc(C(F)(F)F)c1	x	n	x	n	x	x
